# Among all 16,000 compounds or so, about 5,100 (32%) were called active. Another 25% or so got no clear call; they are omitted. The list shows a part of the results. Values without a mark were called inactive. Calls follow the shape of the dose curve; as a rule, active = well fitted curve in the direction sought with a large enough effect; inconclusive = small, poorly fitted or top-dose-only effect, or effect the other way; inactive = no such curve, though single readings can be large or run the other way. Square brackets hold non-standard residues; d marks the D form. Peptide text beside a SMILES is read from it.
# Target: Cytochrome P450 3A4 (Homo sapiens) (UniProt P08684)
# Sequence (P08684 whole entry, looked up): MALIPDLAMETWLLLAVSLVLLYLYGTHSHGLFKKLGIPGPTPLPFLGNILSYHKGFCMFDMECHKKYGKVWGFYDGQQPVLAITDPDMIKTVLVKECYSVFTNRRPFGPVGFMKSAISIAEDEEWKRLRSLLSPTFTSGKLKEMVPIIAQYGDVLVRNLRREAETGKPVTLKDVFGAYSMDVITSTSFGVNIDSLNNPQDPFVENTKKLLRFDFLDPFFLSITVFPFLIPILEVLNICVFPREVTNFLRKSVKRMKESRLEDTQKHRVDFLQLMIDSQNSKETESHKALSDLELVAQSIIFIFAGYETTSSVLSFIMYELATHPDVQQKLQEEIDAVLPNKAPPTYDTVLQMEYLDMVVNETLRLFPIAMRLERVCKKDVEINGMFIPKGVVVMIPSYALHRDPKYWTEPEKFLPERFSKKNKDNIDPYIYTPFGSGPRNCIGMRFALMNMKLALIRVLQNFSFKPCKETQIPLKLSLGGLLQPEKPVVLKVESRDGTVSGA
# Assay: Cytochrome panel assay with activity outcomes
# Conditions: recombinant CYP, pro-luciferin dealkylation, luminescence, p450-cyp3a4; series mostly up to 57.1 µM
# % is scaled to controls: 0 for no effect and ±100 for the full control effect.
SMILES,AC50,"activity, negative = inhibition"
Cn1ncc(C#N)c1/N=C/N1CCCCCC1,inactive,–
COc1ccccc1CNc1nc(-c2cccc(C#N)c2)nc2ccccc12,10 µM (active),–
CCc1ccccc1N1C(=O)c2cccc3c(N4CCOCC4)c([N+](=O)[O-])cc(c23)C1=O,inactive,–
O=C(Nc1cccnc1)c1ccc(COc2cc(Cl)ccc2Cl)o1,4.47 µM (active),–
CCOC(=O)c1nc(N)sc1C(=O)OCC,inactive,–
Cn1cnc([N+](=O)[O-])c1SCC(=O)O,–,-11.5% [at 11.4 µM]
CCCCN(CC)S(=O)(=O)N1CCC(C(=O)NCCCN2CCOCC2)CC1,11.2 µM (active),–
O=C(Nc1ccc(S(=O)(=O)N2CCCCC2)cc1)c1ccc(CN2CCc3ccccc3C2)cc1,inactive,–
Cc1cc(C(F)F)n2nc(C(=O)Nc3cccnc3Cl)nc2n1,–,2.46% [at 2.29 µM]
CCCC(=O)NNC(=O)Nc1ccccc1,–,-11.8% [at 2.29 µM]
COc1ccc(C(=O)NC(=S)NNC(=O)CCc2ccccc2)cc1,11.2 µM (active),–
CCSc1nnc(NC(=O)COc2ccc3ccccc3c2)s1,–,-4.8% [at 2.29 µM]
Nc1nc(N)[n+]([O-])c(N)c1NCO,–,-2.59% [at 11.4 µM]
Nc1nc(N)c(CCCCc2ccccc2)c(N)n1,–,5.2% [at 11.4 µM]
CCCN(CCC)CCCNS(=O)(=O)c1cc(Br)cc2c1N(C(C)=O)CC2,–,-10.1% [at 11.4 µM]
CCN(C(=O)CSc1nc2cc(C(=O)OC)ccc2c(=O)n1Cc1ccco1)c1cccc(C)c1,inactive,–
CCc1nc(SCC(=O)N2CCCc3ccccc32)c2oc3ccccc3c2n1,15.8 µM (active),–
CSc1cccc(NC(=O)c2ccc(Cl)nc2)c1,inactive,–
c1ccc2sc(N3CCN(Cc4ccc5c(c4)OCO5)CC3)nc2c1,0.631 µM (active),–
COc1ccccc1N1CCN(CCCCN2C(=O)CCC2=O)CC1,inactive,–
C[C@@H]1O[C@@H](n2cc(F)c(=O)[nH]c2=O)[C@H](O)[C@@H]1O,inactive,–
COc1ccc(CNc2ncnc3ccc(-c4cccc(NS(C)(=O)=O)c4)cc23)c(OC)c1,2 µM (active),–
O=C1c2ccccc2C(=O)N1CCCCN(C(=O)c1ccc([N+](=O)[O-])cc1)c1ccc(Cl)cc1,25.1 µM (active),–

SMILES,AC50,"activity, negative = inhibition"
Cn1c(SCC(=O)c2ccc3c(c2)Cc2ccccc2-3)nnc1-c1ccccc1,8.91 µM (active),–
COc1cccc(CNCCc2c[nH]c3ccccc23)c1OCc1ccccc1F,4.47 µM (active),–
C#CCCCO/N=C1/C[C@@H](O)[C@@H](O)[C@@H]2[C@@H]3C(=O)N(Cc4ccccc4)C(=O)[C@H]3CC[C@@H]12,–,-23.2% [at 11.4 µM]
CCN1C(=O)[C@@H]2[C@H]3C(=CC[C@@H]2C1=O)C1(OCCCO1)[C@H]1O[C@@H]1[C@H]3O,–,-21.4% [at 11.4 µM]
CCCCN=c1sc(C(=O)OC)cc(=O)n1CCCC,inactive,–
COc1ccc(/C(O)=C2/C(=O)C(=O)N(Cc3cccnc3)C2c2ccco2)cc1OC (stereo not given),14.1 µM (active),–
Cc1ccccc1-c1nc(CS(=O)CC(=O)NCCCN(C)c2ccccc2)c(C)o1 (stereo not given),3.98 µM (active),–
CCS(=O)(=O)N1CCC(C(=O)NCc2ccco2)CC1,inactive,–
CCn1c(=O)cc(OCC(=O)Nc2cccnc2)c2ccccc21,7.08 µM (active),–
NCC(=O)N[C@H](CO)C(=O)O (H-Gly-[dS]-OH),–,-9.24% [at 11.4 µM]
CCCSc1nc(NCc2ccco2)c2c3c(sc2n1)COC(C)(C)C3,15.8 µM (active),–
c1ccc2sc(SCSc3nc4ccccc4s3)nc2c1,3.16 µM (active),–
COc1cccc(/C=N/NC(=O)c2cccc([N+](=O)[O-])c2)c1OS(=O)(=O)c1ccc(C)cc1,1.12 µM (active),–
Oc1cc(O)c2c(c1)O[C@@H](c1ccc(O)c(O)c1)[C@H](O[C@@]1(c3cc(O)c(O)c(O)c3)Oc3cc(O)cc(O)c3[C@H](O)[C@@H]1O)C2,–,-19.7% [at 11.4 µM]
COC(=O)C1=C(N)N(c2ccccc2C(F)(F)F)C2=C(C(=O)CCC2)C1c1ccc2c(c1)OCO2 (stereo not given),0.316 µM (active),–
NS(=O)(=O)c1cc(Cl)c(Cl)c(S(N)(=O)=O)c1,–,0.288% [at 25.6 µM]
COCC(=O)N1CCC[C@@]2(CCN(Cc3ccccc3OC)C2)C1,inactive,–
COc1ccc2[nH]cc(CCNc3ncnc4ccc(-c5ccoc5)cc34)c2c1,3.98 µM (active),–
O=C(c1cnc(N2CCN(c3ncccn3)CC2)c2ccccc12)N1CCN(c2ccccn2)CC1,–,-7.43% [at 11.4 µM]
COc1ccc(C2C(C#N)=C(N)N(Nc3ccccc3)C3=C2C(=O)CC(C)(C)C3)cc1C (stereo not given),2 µM (active),–
O=c1[nH][nH]c(C(F)(F)F)c1C=Nc1ccccc1Cl,inactive,–
COc1ccc(C2=CSC(/N=C/c3ccc(F)cc3)=NN2)cc1,–,0.425% [at 2.29 µM]
CSCCC(NC=C1C(=O)OC(C)(C)OC1=O)C(=O)O (stereo not given),inactive,–

SMILES,AC50,"activity, negative = inhibition"
Nc1ncnc2c1ncn2C[C@@H](O)C(=O)O,–,1.58% [at 11.4 µM]
COCCNc1ncnc2ccc(-c3ccc(C(=O)N(C)C)cc3)cc12,15.8 µM (active),–
COc1cccc(=O)c2c(C)n(-c3cc(C)cc(C)c3)c(C)c12,4.47 µM (active),–
Cc1nc(Sc2ccccc2)c(C#N)cc1-c1ccccc1,inactive,–
O=C(Nc1ccccc1)OCc1cc(-c2ccc(Cl)cc2)on1,–,3.33% [at 2.29 µM]
COCCn1c(=O)c(-c2cccs2)nc2cncnc21,15.8 µM (active),–
CN(C)CCNc1oc(COc2ccc(Cl)cc2Cl)nc1C#N,inactive,–
COc1cccc(Nc2ncc(C(=O)O)c3ccccc23)c1,inactive,–
C[C@@H](C(=O)O)c1ccc(C[C@@H]2CCCC2=O)cc1,inactive,–
COc1cccc(Nc2ncc3nc(-c4ccccc4)c(=O)n(C)c3n2)c1,inactive,–
CCC/C=C(\CCC)C(NS(=O)(=O)c1cccc2cccnc12)c1ccc(C(=O)OC)cc1 (stereo not given),5.01 µM (active),–
CCCc1nnc(NC(=O)CCC(=O)NCc2ccccc2OC)s1,–,2.33% [at 2.29 µM]
COc1cc(/C=N\NC(=O)C2C(=O)NCC2c2ccccc2)cc(OC)c1O (stereo not given),inactive,–
Cc1ccc(-c2nc3c(=O)n(C)c4ccccc4c3o2)cc1,7.08 µM (active),–
CC(C)CSC[C@@H]1O[C@H](n2cnc3c(N)nccc32)[C@H](O)[C@@H]1O,–,-25.4% [at 11.4 µM]
CN(C)C(=O)c1ccc(-n2nc(C(F)(F)F)c3c2CCCC3)cc1,–,5.72% [at 2.29 µM]
CC(=O)c1cc(NC(=O)c2ccccc2)c(=O)oc1/C=C/N(C)C,25.1 µM (active),–
Cc1ccc(NC(=O)c2ccccc2C(=O)O)cc1C,–,-9.2% [at 11.4 µM]
COc1cc(C2C(C#N)=C(N)N(Nc3ccccc3)C3=C2C(=O)CC(C)(C)C3)ccc1OCc1ccccc1 (stereo not given),2.82 µM (active),–
Cc1ccnc(NS(=O)(=O)c2ccc(N=[N+]=[N-])cc2)n1,–,1.05% [at 11.4 µM]
CN1CCN(c2cc(-c3ccc(N(C)C)cc3)ncn2)CC1,inactive,–
CCN1CCN(CCC(=O)Nc2cccc(OC)c2)CC1,inactive,–
CC(C)NC(=O)COC(=O)c1cc(=O)[nH]c2ccccc12,–,1.83% [at 2.29 µM]

SMILES,AC50,"activity, negative = inhibition"
N=C(c1ccc2ccccc2c1)c1ccccc1Cc1ccccc1,–,-11.9% [at 11.4 µM]
CC(=O)NC(CCS(C)(=O)=O)C(=O)Nc1c(F)cccc1F (stereo not given),inactive,–
COc1ccccc1OCCCOc1ccc([N+](=O)[O-])cc1Cl,14.1 µM (active),–
Nc1ccc(-c2sc(N)nc2-c2ccccc2)cc1,10 µM (active),–
CC(=O)c1c(O)cc(=O)n(-c2ccccc2)c1-c1cccc2ccccc12,inactive,–
Cc1ccc(Cn2nnc3c(=O)[nH]c(C4CCCN(C(=O)Nc5ccc(F)cc5F)C4)nc32)cc1 (stereo not given),7.08 µM (active),–
CNCCc1ccccn1,–,-3.54% [at 25.6 µM]
NC(=O)c1ccc(NC(=O)C2CCCO2)cc1 (stereo not given),inactive,–
CN(C)c1ncc2nc(-c3ccccc3)c(=O)n(Cc3ccc(F)cc3)c2n1,inactive,–
COC(=O)C1CSC(C(=O)OC)N1C(=O)Nc1ccccc1 (stereo not given),inactive,–
CC[C@H](C)C(=O)O[C@H]1CCC=C2C=C[C@H](C)[C@H](CC[C@@H]3C[C@H](O)CC(=O)O3)[C@H]21,12.6 µM (active),–
CCCCC(=O)Nc1ccc(C)c(O)c1,–,9.17% [at 2.29 µM]
O=C(CCN1CCCCC1)c1csc2ccccc12,–,-13.8% [at 11.4 µM]
O=C1C(=O)c2ccccc2C(O)=C1C(CCc1ccccc1)C1=C(O)c2ccccc2C(=O)C1=O,–,-5.65% [at 11.4 µM]
CCN(CC)CCNC(=O)c1ccc(Cl)c(S(=O)(=O)Nc2ccccc2OC)c1,14.1 µM (active),–
CO[C@H]1COC(=O)C/C=C\[C@H](C)[C@@H](NS(=O)(=O)c2ccc(C)cc2)COC(=O)CCC[C@@H]1C,3.98 µM (active),–
CCS(=O)(=O)N1CCC(C(=O)NCCN2CCN(Cc3ccccc3)CC2)CC1,inactive,–
O=C(OCn1ncc(Cl)c(Cl)c1=O)c1cccc(C(F)(F)F)c1,inactive,–
CSc1nc2c(c(=O)[nH]1)C(c1ccncc1)C(C(=O)OC(C)C)=C(C)N2 (stereo not given),1.26 µM (active),–
Cc1cccc(NC(=O)CCS(=O)(=O)c2cccc3nsnc23)c1C,–,-25.6% [at 2.29 µM]
c1ccc(-c2n[nH]c(-c3ccccc3)c2-c2nc3ccccc3[nH]2)cc1,2.24 µM (active),–
